From ChEMBL document CHEMBL1961873, “Compounds: GSK PKIS; Assays: Nanosyn kinase panel” (2012)

Biological target: Platelet-derived growth factor receptor alpha (Homo sapiens) (UniProt P16234)
Conditions: at 1 µM

Sequence of Platelet-derived growth factor receptor alpha (Homo sapiens) (P16234 whole entry): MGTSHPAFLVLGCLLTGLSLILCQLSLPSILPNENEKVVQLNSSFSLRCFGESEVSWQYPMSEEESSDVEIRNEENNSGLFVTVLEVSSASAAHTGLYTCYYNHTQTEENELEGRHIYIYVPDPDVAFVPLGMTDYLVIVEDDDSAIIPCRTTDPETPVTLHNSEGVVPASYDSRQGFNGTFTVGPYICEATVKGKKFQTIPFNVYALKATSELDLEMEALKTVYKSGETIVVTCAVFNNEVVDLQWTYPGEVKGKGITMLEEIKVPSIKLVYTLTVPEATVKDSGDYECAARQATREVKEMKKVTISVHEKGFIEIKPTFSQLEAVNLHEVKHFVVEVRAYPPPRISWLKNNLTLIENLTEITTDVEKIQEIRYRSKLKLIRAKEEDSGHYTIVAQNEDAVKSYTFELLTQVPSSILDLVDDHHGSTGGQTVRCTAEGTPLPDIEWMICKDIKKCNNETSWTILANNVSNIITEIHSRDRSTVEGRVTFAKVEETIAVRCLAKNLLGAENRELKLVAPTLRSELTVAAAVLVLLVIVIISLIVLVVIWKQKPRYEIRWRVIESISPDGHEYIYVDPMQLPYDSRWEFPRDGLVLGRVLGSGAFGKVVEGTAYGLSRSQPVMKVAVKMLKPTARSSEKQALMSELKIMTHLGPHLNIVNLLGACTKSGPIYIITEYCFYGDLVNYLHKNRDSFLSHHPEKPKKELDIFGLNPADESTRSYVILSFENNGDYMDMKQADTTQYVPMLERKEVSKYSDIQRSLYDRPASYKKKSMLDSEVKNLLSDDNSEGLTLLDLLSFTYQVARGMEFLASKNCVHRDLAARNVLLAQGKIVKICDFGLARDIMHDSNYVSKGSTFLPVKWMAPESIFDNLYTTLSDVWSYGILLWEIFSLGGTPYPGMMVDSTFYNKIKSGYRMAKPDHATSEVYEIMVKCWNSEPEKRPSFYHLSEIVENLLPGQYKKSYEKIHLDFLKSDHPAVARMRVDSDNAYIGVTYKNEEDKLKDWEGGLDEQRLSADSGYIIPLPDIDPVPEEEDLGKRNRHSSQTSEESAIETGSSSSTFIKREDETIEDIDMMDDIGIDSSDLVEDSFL

Row | Structure (SMILES) | inhibition
1 | Nc1ccc(C#Cc2cncnc2Nc2ccc(OCc3cccc(F)c3)c(Cl)c2)cc1 | 5.52%
2 | O=S(=O)(CCOCc1ccc(-c2ccc3ncnc(Nc4ccc(OCc5cccc(F)c5)c(Cl)c4)c3c2)o1)c1ccccc1 | 10%
3 | CS(=O)(=O)Nc1cccc(-c2ccc3c(NC(=O)C4CC4)n[nH]c3c2)c1 | 13.2%
4 | CCCN1CCCC(c2ccc(Nc3nc(Nc4cc(F)ccc4C(N)=O)c4cc[nH]c4n3)c(OC)c2)C1 (centres undefined) | 38.3%
5 | OCc1ccc(-c2nc(-c3ccccn3)c(-c3ccc4c(c3)OCO4)[nH]2)cc1 | 12.2%
6 | COc1ccc(-c2nn3ncccc3c2-c2ccnc(Nc3cccc(C(F)(F)F)c3)n2)cc1 | 5.9%
7 | CCn1c(-c2nonc2N)nc2c(C#CC(C)(C)O)nc(OCCNC)cc21 | 16.3%
8 | Cc1cc(Cl)cc2c1NC(=O)C2=NNc1ccc(S(N)(=O)=O)cc1 | 20.5%
9 | O=C(Nc1ccc(Oc2ccc3[nH]c(NC(=O)c4ccco4)nc3c2)cc1)Nc1cc(C(F)(F)F)ccc1F | 85%
10 | COc1cc(Nc2nccc(-c3cnn4ncccc34)n2)cc(OC)c1 | 61.9%
11 | CS(=O)(=O)CCNCc1nc(-c2ccc3ncnc(Nc4ccc(OCc5cccc(C(F)(F)F)c5)cc4)c3c2)cs1 | 13.7%
12 | CN(C)CCCn1c(-c2nonc2N)nc2cnccc21 | 8.22%
13 | Cc1ccc(Nc2ccnc(Nc3cccc(C(N)=O)c3)n2)cc1O | 82.3%
14 | Oc1cccc(-c2nc(-c3ccccc3)[nH]c2-c2ccncc2)c1 | 18.5%
15 | c1ccc(Cc2nc3ccc(Nc4ncnc5ccccc45)cc3[nH]2)cc1 | 17%
16 | COC(=O)c1ccc2c(c1)C(=Cc1cc(Br)c(O)c(Br)c1)C(=O)N2 | 16.1%

Test system: Platelet-derived growth factor receptor alpha (Homo sapiens), P16234 [D842V]
Conditions: at 0.1 µM

Sequence of Platelet-derived growth factor receptor alpha (Homo sapiens), P16234 [D842V] (P16234 whole entry D842V): as the sequence (P16234 whole entry) above, with D842V counted along it

Row | Structure (SMILES) | inhibition
17 | COc1cccc(-n2nc(C)c3c(N/N=C(\C)c4ccncc4)ncnc32)c1 | -0.18%
18 | N#Cc1c(NC(=O)c2ccccc2F)sc2c1CCCC2 | 1.43%
19 | COc1cc2ncnc(Nc3ccc4c(cnn4Cc4ccccc4)c3)c2cc1OC | 4%
20 | Cc1cc(O)cc(C)c1/C=C/c1cncc(C(=O)N(C)C)c1 | 3.51%
21 | NS(=O)(=O)c1ccc(NC=C2C(=O)Nc3ccc4ncsc4c32)cc1 | 75.9%
22 | NS(=O)(=O)c1ccc(-c2cc3ccncc3cc2OCc2ccccc2)cc1 | 0.32%
23 | Cc1ccc2c(-c3ccnc(Nc4ccc5c(c4)OCCO5)n3)c(-c3ccc(C(F)(F)F)cc3)nn2n1 | 2.16%
24 | Cc1cc(-c2ccccn2)cc(C)c1/C=C/c1cncc(-c2nn[nH]n2)c1 | -0.56%
25 | COc1cc(/C=N/Nc2ncnc3c2cnn3C(C)C)ccc1O | 13.3%
26 | COC(=O)c1cncc(/C=C/c2c(C)cc(O)cc2C)c1 | 0.7%
27 | COc1ccc2ncnc(Nc3ccc(OCc4ccccc4)cc3)c2c1 | 0.76%
28 | Cc1ccc(O)cc1Nc1ccnc2ccc(S(C)(=O)=O)cc12 | 88.8%
29 | CC(C)c1ccc(Nc2nccc(-c3cnn4ncccc34)n2)cc1 | 6.98%
30 | COc1cc2ncn(-c3cc(OCc4ccccc4S(C)(=O)=O)c(C#N)s3)c2cc1OC | 47.5%
31 | Nc1nccc(C#Cc2cncnc2Nc2ccc(OCc3cccc(F)c3)c(Cl)c2)n1 | 4.4%
32 | [O-][S+]1CCN(Cc2ccc(-c3ccc4ncnc(Nc5ccc(OCc6ccccc6)c(Cl)c5)c4c3)o2)CC1 | 0.45%
33 | CCS(=O)(=O)c1ccc(OC)c(Nc2nccc(N(C)c3ccc4c(C)n[nH]c4c3)n2)c1 | 21.8%

Row | Structure (SMILES) | inhibition
34 | Nc1ccc(C#Cc2cncnc2Nc2ccc(OCc3cccc(F)c3)c(Cl)c2)cc1 | 2.77%
35 | O=S(=O)(CCOCc1ccc(-c2ccc3ncnc(Nc4ccc(OCc5cccc(F)c5)c(Cl)c4)c3c2)o1)c1ccccc1 | 0.75%
36 | CS(=O)(=O)Nc1cccc(-c2ccc3c(NC(=O)C4CC4)n[nH]c3c2)c1 | 4.33%
37 | CCCN1CCCC(c2ccc(Nc3nc(Nc4cc(F)ccc4C(N)=O)c4cc[nH]c4n3)c(OC)c2)C1 (centres undefined) | 8.12%
38 | OCc1ccc(-c2nc(-c3ccccn3)c(-c3ccc4c(c3)OCO4)[nH]2)cc1 | 4.62%
39 | COc1ccc(-c2nn3ncccc3c2-c2ccnc(Nc3cccc(C(F)(F)F)c3)n2)cc1 | 1.64%
40 | CCn1c(-c2nonc2N)nc2c(C#CC(C)(C)O)nc(OCCNC)cc21 | 5.07%
41 | Cc1cc(Cl)cc2c1NC(=O)C2=NNc1ccc(S(N)(=O)=O)cc1 | 4.17%
42 | O=C(Nc1ccc(Oc2ccc3[nH]c(NC(=O)c4ccco4)nc3c2)cc1)Nc1cc(C(F)(F)F)ccc1F | 4.64%
43 | COc1cc(Nc2nccc(-c3cnn4ncccc34)n2)cc(OC)c1 | 12.6%
44 | CS(=O)(=O)CCNCc1nc(-c2ccc3ncnc(Nc4ccc(OCc5cccc(C(F)(F)F)c5)cc4)c3c2)cs1 | -0.28%
45 | CN(C)CCCn1c(-c2nonc2N)nc2cnccc21 | 2.47%
46 | Cc1ccc(Nc2ccnc(Nc3cccc(C(N)=O)c3)n2)cc1O | 48.4%
47 | Oc1cccc(-c2nc(-c3ccccc3)[nH]c2-c2ccncc2)c1 | 4%
48 | c1ccc(Cc2nc3ccc(Nc4ncnc5ccccc45)cc3[nH]2)cc1 | -0.75%
49 | COC(=O)c1ccc2c(c1)C(=Cc1cc(Br)c(O)c(Br)c1)C(=O)N2 | 2.33%
